Data published in PubChem BioAssay AID901 (National Center for Advancing Translational Sciences (NCATS), 2007).
Among all 120,000 compounds or so, fewer than 10 were called active. Another 4% or so got no clear call; they are omitted. The call rests on the fitted dose curve; in most records, active means well fitted curve in the direction sought with a large enough effect in the signal ratio (not every such curve was filed as active); inconclusive means small, poorly fitted or top-dose-only effect, or a change in a side signal; inactive means no such curve, though single readings can be large or run the other way; the % refers to the signal ratio. These entries were drawn from the full list.

Each compound was assayed against Inositol monophosphatase 1 (Rattus norvegicus) (UniProt P97697) (assay: qHTS Assay for Identifying the Cell-Membrane Permeable IMPase Inhibitors). Conditions: CHO-M1 cells, HTRF TR-FRET ratio; series mostly up to 46.1 µM.
Inositol monophosphatase 1 (Rattus norvegicus), sequence (P97697 whole entry, looked up): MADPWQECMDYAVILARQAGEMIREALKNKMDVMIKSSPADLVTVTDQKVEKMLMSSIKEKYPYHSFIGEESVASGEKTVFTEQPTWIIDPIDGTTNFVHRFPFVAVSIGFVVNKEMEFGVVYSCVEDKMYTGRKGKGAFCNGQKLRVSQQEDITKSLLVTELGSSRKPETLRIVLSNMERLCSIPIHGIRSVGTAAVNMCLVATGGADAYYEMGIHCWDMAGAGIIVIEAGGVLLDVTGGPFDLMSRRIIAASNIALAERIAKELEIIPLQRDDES
Text: NCGC IMPase Assay Overview
Lithium has been widely used for the treatment of bipolar disorder. But lithium has a narrow therapeutic index and it can cause side effects such as thirst, weight gain, tremor, polyuria and memory problems. Although the mechanism for lithium action in treatment of bipolar disorder is still not fully understood, inhibition of inositol monophosphatase (IMPase) and the subsequent depletion of the inositol pool in living cells have been implicated as the primary therapeutic benefit of lithium therapy. Therefore, a selective IMPase inhibitor with reduced side effects might be a good drug candidate to replace lithium for the treatment of bipolar disorder. Several IMPase inhibitors have been discovered previously. However, they are not suitable for therapeutic use because of their poor cell membrane penetrability or oral bioavailability; the development of new cell-permeable IMPase inhibitors is needed.
IMPase catalyzes the hydrolysis of inositol-1-phosphate (IP1) to release free inositol. Binding of an agonist to a Gq coupled GPCR results in the activation of PLC, which hydrolyzes the PIP2 to form inositol-1,4,5-trisphosphate (IP3) and diacyl glycerol (DAG). While DAG activates protein kinase C (PKC), IP3 triggers the elevation of intracellular free Ca2+. The IP3 is very rapidly inactivated by hydrolysis to IP2, IP1 and then inositol by a series of enzymes including IMPase. Free inositols are used for synthesis of PI and thus start another inositol cycle.
To identify new cell-permeable IMPase inhibitors, we developed a cell-based IMPase assay in which the cytosolic IP1 is measured by a time-resolved fluorescence resonance energy transfer (TR-FRET) assay. In this assay, an IP1 specific antibody is used to detect the labeled IP1 tracer. When the cell lysate contains the elevated IP1 due to the inhibition of IMPase, the TR-FRET between the labeled antibody and IP1 tracer is disrupted resulting in a reduction in the total signal. Since the TR-FRET is used, this cell-based assay is a homogenous assay without cell wash and medium change that is suitable for assay miniaturization and HTS.
NCGC IMPase Assay Protocol Summary
A Chinese hamster ovary (CHO) cell line stably expressing the M1 receptor (CHO-M1) was obtained from ATCC and maintained in F-12 Kaighn's media (Invitrogen, Carlsbad, CA, 21127) supplemented with 10 % FBS, 100 units/ml penicillin, 100 ug/ml streptomycin and 250 ug/ml geneticin at 37C, 5% CO2 in a humidified atmosphere. Before the assay, aliquots of cells were frozen and stored at -135C. The assay was performed in 1536-well format. Data are reported for both the ratio of the two emission wavelengths, and also for the component 'donor' channel, Em2=620. […] AC50 values were determined from concentration-response data modeled with the standard Hill equation.
IMPase 1536-well assay protocol:
(1) Plate 4 ul/well (2000 cells) of cell suspension from frozen CHO-M1 Cells in white, tissue culture treated 1536-well plates that are cultured at 37C, 5 % CO2 for 16 to 30 hours.
(2) Add 23 nl/well of compound in DMSO solution. The final titration for each compound was between 0.6 nM and 46 uM.
(3) Add 1 ul of carbachol (50 uM in stimulation buffer containing10mM HEPES, 1mM CaCl2, 0.5 mM MgCl2, 4.2 mM KCl, 146 mM NaCl, 5.5 mM glucose, 50mM LiCl, pH 7.4.
(4) Incubation at 37C, 5 % CO2 for 30 min.
(5) Add 1 ul/well of d2-conjugated IP1 (d2-IP1) and 1 ul/well of Eu+ cryptate conjugated anti-IP1 antibody (Eu+-Ab) prepared in the cell lysis buffer, both from the IP-One kit (Cisbio, MA).
(6) Incubate at room temperature for 10 minutes.
(7) Detect the assay plate (Ex = 320, Em1 =665 and Em2 620) in a ViewLux plate reader.
inositol monophosphatase, IMPase, IMPase inhibitor, lithium, bipolar disorder, IP-One, HTRF, qHTS, NIH roadmap, NCGC
Note: In the gene ID and protein GI references for this assay, rat IMPase is referenced instead of hampster as hamster accession numbers were not available.
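Further: higher means more IMPase inhibition seen as more IP1 and lower FRET ratio.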

SMILES	outcome
CCOc1ccc(S(=O)(=O)N(CC(=O)NCCSCc2ccc(C)cc2)c2ccccc2)cc1	inactive
Cc1ccc(C)c(N2CCN(Cc3nnc(-c4ccccc4)o3)CC2)c1	inactive
COC(=O)Cc1ccc(NC(=S)NCc2ccc(Cl)cc2)cc1	inactive
CCOc1cccc2c1N[C@@H](c1ccc(C(=O)O)cc1)[C@H]1CC=C[C@@H]21	inactive
NC(=S)N/N=C/c1coc2cc(Cl)ccc2c1=O	inactive
CCc1ccc2oc(-c3ccc(NC(=O)c4cc5ccccc5o4)cc3)nc2c1	inactive
CCOc1ccc(C2CC(=O)c3c([nH]c(C(=O)OCc4ccccc4)c3C)C2)cc1 (stereo unspecified)	inactive
Cc1ccc(C)c(NC(=O)C(OC(=O)c2ccc(C)s2)c2ccccc2)c1 (stereo unspecified)	inactive
CCOc1ccc(NC(=O)c2c(NC(=O)Cc3ccccc3)sc3c2CCC(C)C3)cc1 (stereo unspecified)	inactive
Cc1ccc(NC(=O)C(=O)NCc2ccc(/C=N/NC(=O)c3c(C)nc4cc(C)ccn34)o2)cc1	inactive
Cc1ccc(C)c(OCC(=O)Nc2sc3c(c2C#N)CCCC3)c1C	inactive
Cc1nc(SCC(=O)Nc2ccc(C(=O)O)cc2)n[nH]1	inactive
CCOC(=O)c1c(NC(=S)NC(=O)/C=C/c2cccs2)sc(C)c1C	inactive
CCCOC(=O)c1c(NC(=O)c2cc3nc(-c4ccc(OC)cc4)cc(C(F)(F)F)n3n2)sc2c1CCCC2	inactive
Cc1cccc(-c2nnc(SCC(=O)N3CCCc4ccccc43)o2)c1	inactive
CCOC(=O)/C(C#N)=C/c1ccc(N2CCN(Cc3ccccc3)CC2)cc1	inactive
CCOc1ccc(S(=O)(=O)Nc2ccc3oc4c(c3c2)CC(C)CC4)cc1 (stereo unspecified)	inactive
Cc1ccc(CSCC(N)C(=O)O)cc1 (stereo unspecified)	inactive
CCC1=Nc2cc(C(=O)NCC(C)c3ccccc3)ccc2Sc2ccc(C)cc21 (stereo unspecified)	inactive
CCOC(=O)c1ccc(NC(=O)c2ncn(-c3ccccc3)n2)cc1	inactive
COCCNC(=O)c1ccc(N2CCC3(CC2)OCCO3)c([N+](=O)[O-])c1	inactive
O=C(Nc1ccc2oc(-c3ccc(O)c(Br)c3)nc2c1)c1cc2ccccc2o1	inactive
Cc1c(NS(=O)(=O)c2ccc(NC3CCCC3)c([N+](=O)[O-])c2)c(=O)n(-c2ccccc2)n1C	inactive
O=C(CCS(=O)(=O)c1cc(Br)cc2c1N(C(=O)C1CC1)CC2)Nc1ccc(Br)cc1F	inactive
COc1ccc(OC)c(/C=C/C(=O)OCC(=O)Nc2ccc3c(c2)OCCO3)c1	inactive
COc1cccc(N=C2SC(C(=O)Nc3cccc(Cl)c3)CC(=O)N2C)c1 (stereo unspecified)	inactive

SMILES	outcome
COc1ccc([N+](=O)[O-])cc1NC(=O)c1ccc(N(Cc2ccccc2C)S(C)(=O)=O)cc1	inactive
CC1=C(C(=O)Nc2ccccc2)C(c2ccc(C)cc2)n2nc(SCc3ccccc3C)nc2N1 (stereo unspecified)	inactive
FC(F)(F)c1cc(Nc2nc3ccccc3c3nncn23)ccc1Cl	inactive
CCCSc1nc2sc3c(c2c(=O)n1-c1cccc(Br)c1)CC(C)(C)OC3	inactive
COc1cccc(OCCn2c(-c3ccc(Br)cc3)nc3ccccc3c2=O)c1	inactive
CCOC(=O)c1c(N)n(-c2cccc(C)c2C)c2nc3ccccc3nc12	inactive
Cc1ccc(NC(=O)c2sc3nc(N)c(C#N)cc3c2N)cc1	inactive
Cc1ccc2nc(-c3ccc(C)c(NC(=O)Cc4ccccc4)c3)oc2c1	inactive
CN(Cc1ccccc1)C(=O)CCS(=O)(=O)c1cc(Br)cc2c1N(C(=O)C1CC1)CC2	inactive
COC(=O)c1ccc(OCC(O)CN(CCO)CC(O)Cn2ccc3ccccc32)cc1 (stereo unspecified)	inactive
COc1cccc(C(=O)NC2(C(F)(F)F)C(=O)Nc3c2c(=O)[nH]c(=O)n3-c2ccc(C)cc2)c1 (stereo unspecified)	inactive
COC(=O)c1c(NC(=O)C(C)Oc2ccc(Cl)c(C)c2)sc(C)c1C (stereo unspecified)	inactive
O=C(NCCCN1CCN(c2cccc(Cl)c2)CC1)c1nnc(Cc2ccc(F)cc2Cl)o1	inactive
CCC(=O)NCc1cc(-c2nn(C)c(=O)c3ccccc23)ccc1OC	inactive
CCCn1c(C)cc(/C=C(\C#N)C(=O)OCC(=O)Nc2cc(OC)c(OC)c(OC)c2)c1C	inactive
COc1ccc2nc(SCc3ccccc3)nc(C)c2c1	inactive
COc1ccc(-c2cc(C(F)(F)F)nc(SCC(=O)N(C)Cc3ccccc3)n2)cc1OC	inactive
O=C(COC(=O)c1cc([N+](=O)[O-])ccc1NCc1ccccc1)NC1CCCCC1	inactive
CCCn1c(=N)n(CC(O)COc2ccccc2OC)c2ccccc21 (stereo unspecified)	inactive
COc1cccc(-c2nnc(SCC(=O)N3CCC(C)CC3)o2)c1	inactive
Cc1cc(C)cc(NC(c2nnc(-c3cccc(F)c3)o2)c2ccc(F)cc2Cl)c1 (stereo unspecified)	inactive
CCn1c2ccccc2c2cc(NC(=O)COc3ccc(C)cc3C)ccc21	inactive
Cc1cccc(N2CCN(C(=O)c3ccc(Nc4nc5ccccc5n5nnnc45)cc3)CC2)c1C	inactive
O=C(Nc1ccc(Oc2ccccc2)cc1)C1CCN(S(=O)(=O)c2ccc(Cl)cc2)CC1	inactive
CCOC(=O)c1cnc2c(C)cc(Cl)cc2c1NCCc1ccc(OC)c(OC)c1	inactive
